These results are taken from PubChem BioAssay (NCI).

About 83,000 compounds went through this panel and 20% of them were active in at least one assay; those are over-represented in the sample as a whole.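 The endpoint reported here, percent growth, reads 100 for growth as untreated, 0 for no net growth and -100 for all cells dead.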 Values without a mark were called inactive. Activity calls are given as the source filed them. How the source made its calls: active means growth percent below 10; inactive means the rest.

This assay concerns MDA-MB-468 breast. Nature of the assay: NCI-60 one-dose screen, 48 h (100 = growth as untreated, 0 = no growth, -100 = all killed). To be noted: 10 µM unless noted.
Regarding `COc1ccc(/C=C\c2cc(OC)c(OC)c(OC)c2)c(NS(=O)(=O)c2ccc(Cl)cc2)c1O`, the growth was 9.56% (active).

`Cn1cnnc1[S-].[Au+].c1ccc([PH+](c2ccccc2)c2ccccc2)cc1`: the growth is -49.1% (active).

For `CN1CCC2(CC1)C(C#N)C(=O)NC(=O)C2C#N` (stereo not drawn), the growth is 102%.
